From PubChem BioAssay (NCI)
Compounds without any hit were thinned out: in the full panel of roughly 79,000, 15% have a hit. A number with no mark means an inactive call. Active and inactive are the calls of the source. Rule as the data show it: active = growth inhibition above about 70%; inactive = the rest.

Tests used:
[1] = NCI Yeast Anticancer Drug Screen. Data for the rad50 strain (AID 155);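 also: 0% = growth of vehicle-only cultures of the same strain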; conditions: S. cerevisiae rad50 strain growth inhibition, active compounds read high
Summary of the method: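 DNA repair mutant yeast, compound exposure, growth read-out; inhibition is taken relative to vehicle.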

[2] = NCI Yeast Anticancer Drug Screen. Data for the mec2-1 strain (AID 157); conditions: S. cerevisiae mec2-1 strain, active compounds read high
Summary of the method: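 Strain: mec2-1 (DNA repair/cell cycle alteration). Compound exposure, then growth measured; inhibition expressed relative to vehicle.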

[3] = NCI Yeast Anticancer Drug Screen. Data for the sgs1 mgt1 strain (AID 161);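 also: 0% = growth of cultures given vehicle only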; conditions: S. cerevisiae sgs1 mgt1 strain, active compounds read high
Summary of the method: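 Genetically altered yeast, compound exposure, growth inhibition relative to vehicle.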

[4] = NCI Yeast Anticancer Drug Screen. Data for the cln2 rad14 strain (AID 165);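 also: 0% = growth equal to vehicle treated cultures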; conditions: S. cerevisiae cln2 rad14 strain, active compounds read high
Summary of the method: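 Compounds are applied to the cln2 rad14 yeast strain, and growth is then compared with that of vehicle-treated cultures to give inhibition.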

[5] = NCI Yeast Anticancer Drug Screen. Data for the bub3 strain (AID 167); conditions: S. cerevisiae bub3 mutant strain, active compounds read high
Summary of the method: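 In this screen, a yeast mutant lacking normal mitotic checkpoint function is challenged with compound. Relative growth versus vehicle gives the inhibition value.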

[6] = NCI Yeast Anticancer Drug Screen. Data for the mlh1 rad18 strain (AID 175); conditions: S. cerevisiae mlh1 rad18 strain growth inhibition, active compounds read high
Summary of the method: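 Read-out is yeast growth inhibition, calculated against vehicle-only controls. The compound was applied to a strain engineered with DNA damage repair alterations.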

[7] = at 5.0 µM (retest, dose inferred, filed as 0.5)
[8] = at 50.0 µM (retest, dose inferred, filed as 5.0)

| SMILES | growth inhibition [1, 7] | growth inhibition [1, 8] | growth inhibition ([1]; at 50.0 µM) | growth inhibition [2, 7] | growth inhibition [2, 8] | growth inhibition ([2]; at 50.0 µM) | growth inhibition [3, 7] | growth inhibition [3, 8] | growth inhibition ([3]; at 50.0 µM) | growth inhibition [4, 7] | growth inhibition [4, 8] | growth inhibition ([4]; at 50.0 µM) | growth inhibition [5, 7] | growth inhibition [5, 8] | growth inhibition ([5]; at 50.0 µM) | growth inhibition [6, 7] | growth inhibition [6, 8] | growth inhibition ([6]; at 50.0 µM) |
| --- | --- | --- | --- | --- | --- | --- | --- | --- | --- | --- | --- | --- | --- | --- | --- | --- | --- | --- |
| O=C(O)c1cc(Cc2ccc(O)c(C(=O)O)c2)ccc1O (tested in a mixture with another compound) | 92% (active) | 32% | 42.6% | 76% (active) | 4% | 26.7% | 40% | 48% | 85% (active) | 31% | 41% | 14.1% | 33% | 36% | 72.7% (active) | 87% (active) | 36% | 74.4% (active) |
| COC(CNS(=O)(=O)c1ccccc1)[CH2][Hg][O]C(C)=O (stereo not given) | 1% | -1% | 99.5% (active) | -3% | 13% | 98.8% (active) | -5% | 19% | 99.2% (active) | -4% | 6% | 99.1% (active) | 2% | 4% | 99.2% (active) | -2% | 11% | 99.2% (active) |
| N#CC(Cl)(Cl)CCl | 6% | 41% | -16.8% | -4% | 15% | 13.2% | 4% | 42% | -9% | -5% | 33% | 47% | 6% | 99% (active) | 0.15% | 2% | 38% | 2.5% |
| COS(=O)(=O)c1ccccc1 | 8% | -2% | -2.5% | 0% | -2% | -2.4% | -4% | 4% | 11.6% | 7% | -4% | -16.8% | 1% | 39% | -4.55% | 8% | -1% | 10.3% |
| CC(=O)C(CN1CCOCC1)C(c1ccccc1)c1c(O)c2ccccc2oc1=O (stereo not given) | 7% | 73% (active) | -1.6% | 5% | 75% (active) | -12.3% | 3% | 80% (active) | 9.4% | 5% | 79% (active) | 0.25% | 22% | 83% (active) | 21.9% | 6% | 81% (active) | -13.5% |
| CCC(C)c1cnc(CC(C)C)c(=O)n1O (stereo not given) | 87% (active) | 99% (active) | 91% (active) | 26% | 99% (active) | 88.8% (active) | 75% (active) | 98% (active) | 90% (active) | 68% | 98% (active) | 86.3% (active) | 59% | 98% (active) | 90.7% (active) | 73% (active) | 99% (active) | 89.6% (active) |
| CCCCCN1C(=O)C2C(C1=O)C1(Cl)C(Cl)=C(Cl)C2(Cl)C1(Cl)Cl (stereo not given) | 37% | 95% (active) | 97% (active) | 35% | 97% (active) | 96.4% (active) | 16% | 95% (active) | 96.4% (active) | 16% | 95% (active) | 95.2% (active) | 12% | 96% (active) | 97.5% (active) | 33% | 96% (active) | 95.6% (active) |
| CNP(=O)(Oc1cc(Cl)c(Cl)cc1Cl)N1CCN(c2ccccc2)CC1 (stereo not given) | 12% | 81% (active) | 98.8% (active) | 36% | 48% | 98% (active) | 8% | 72% (active) | 98% (active) | 25% | 53% | 97.8% (active) | 11% | 86% (active) | 97.5% (active) | -5% | 91% (active) | 97.4% (active) |
| CC(C)[S-].CC(C)[S-].[Pt+2].c1ccc([PH+](c2ccccc2)c2ccccc2)cc1.c1ccc([PH+](c2ccccc2)c2ccccc2)cc1 | 4% | 96% (active) | 88.2% (active) | 5% | 97% (active) | 90.3% (active) | 2% | 98% (active) | 86.2% (active) | -2% | 96% (active) | 55.9% | 7% | 97% (active) | 67.3% | 4% | 97% (active) | 95.7% (active) |
| CCC[CH2][Sn]1([CH2]CCC)[O]C(=O)c2cccc(OC)c2[O]1 | 93% (active) | 99% (active) | 97.8% (active) | 95% (active) | 99% (active) | 98% (active) | 93% (active) | 98% (active) | 99.2% (active) | 93% (active) | 98% (active) | 98.4% (active) | 94% (active) | 97% (active) | 98.4% (active) | 88% (active) | 98% (active) | 98.9% (active) |
